L3MBTL1 inh: blocks human L3MBTL1. Potency, µM (titrated, usually from 57.1 µM), for inactives: top-dose activity, negative = inhibition, usual class: inhibitors. actives 0.66% (n = 230,000). AlphaScreen L3MBTL1–H3K9me1 peptide binding; also: % is scaled to controls: 0 for no effect and ±100 for the full control effect; nearly all actives have a fitted effect of over 60% in size
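AlphaScreen proximity signal between nickel-chelate acceptor and streptavidin donor beads (final 10 ug/mL) reports binding of 50 nM L3MBTL1 to 75 nM biotin-H3 K9me1 peptide; complex incubated with compounds 30 min at room temperature; cefsulodin titration as control.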
HP1b binding inh: blocks HP1-beta chromodomain binding to methylated histone tails; AlphaScreen HP1-beta / biotin-H3K9me3 peptide binding; Potency, µM (doses to about 114 µM), for the others: at the top dose activity change, negative = inhibition, actives largely listed as inhibitors; actives 0.56% (n = 390,000); also: nearly all actives have a fitted effect of over 70% in size
Target sequence (P83916 whole entry, looked up): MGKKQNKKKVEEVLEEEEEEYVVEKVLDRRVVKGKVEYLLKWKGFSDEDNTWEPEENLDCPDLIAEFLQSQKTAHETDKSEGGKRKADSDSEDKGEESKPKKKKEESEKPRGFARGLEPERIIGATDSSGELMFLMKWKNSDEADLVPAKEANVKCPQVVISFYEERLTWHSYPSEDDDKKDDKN
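Compound inhibition of the preformed complex between 50 nM HP1-beta and 50 nM biotinylated H3K9me3 peptide was read by AlphaScreen. Buffer was PBS pH 7.4 with 0.01% Tween-20. Incubations ran 30 min at room temperature, with 10 ug/mL donor/acceptor beads.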
JMJD2A Tudor inh: blocks the human JMJD2A Tudor domain; actives 4.4% (n = 390,000); Potency, µM (doses to about 114 µM), without a hit: at the highest dose activity change, negative = inhibition, usual class: inhibitors; AlphaScreen JMJD2A-Tudor / H3K4me3 peptide binding; O75164; also: % is scaled to controls: 0 for no effect and ±100 for the full control effect; nearly all actives have a fitted effect of over 50% in size
BAZ2B inh: inhibitors of human BAZ2B bromodomain; Q9UIF8; AlphaScreen BAZ2B-H3K14Ac peptide displacement; Potency, µM (doses to about 114 µM), inactives show at the highest dose activity change, negative = inhibition, hits mostly inhibitors; actives 4.4% (n = 360,000); AID 504333; also: % is scaled to controls: 0 for no effect and ±100 for the full control effect; nearly all actives have a fitted effect of over 60% in size
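AlphaScreen displacement of biotin-H3(5-23)K14Ac peptide (50 nM final) from BAZ2B (50 nM final) in PBS pH 7.4, 0.01% Tween-20; complex preformed 30 min RT, then compounds (top 110 uM) 30 min RT, beads 20 min dark.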
G9a block: blocks human histone lysine methyltransferase G9a | Potency, µM (series often up to 102 µM), inactives show at the highest dose activity, negative = inhibition, most hits filed as inhibitors | Q96KQ7 | G9a H3K9 monomethylation, AlphaScreen, 2 h | actives 8.8% (n = 350,000); also: % is scaled to controls: 0 for no effect and ±100 for the full control effect; nearly all actives have a fitted effect of over 75% in size
Target sequence (Q96KQ7 913-1193 limits assumed): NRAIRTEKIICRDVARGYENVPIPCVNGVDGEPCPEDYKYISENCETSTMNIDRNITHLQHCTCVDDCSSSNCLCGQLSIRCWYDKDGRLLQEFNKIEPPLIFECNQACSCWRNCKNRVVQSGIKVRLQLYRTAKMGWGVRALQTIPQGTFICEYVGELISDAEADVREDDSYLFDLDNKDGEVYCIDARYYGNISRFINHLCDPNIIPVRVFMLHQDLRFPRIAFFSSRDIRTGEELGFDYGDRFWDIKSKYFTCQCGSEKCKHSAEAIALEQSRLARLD
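G9a (20 nM) was preincubated 15 min with compound, then reacted 2 h at room temperature with 500 nM biotin-H3K9 peptide and 20 µM SAM. Monomethyl-H3K9 detected by AlphaScreen using anti-H3K9me1 antibody.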
Sfp inh: inhibitors of Bacillus subtilis Sfp phosphopantetheinyl transferase. AID 1490. Potency, µM, for inactives: largest response in the series, negative = inhibition, actives largely listed as inhibitors. Biochemical Sfp PPTase activity, qHTS. actives 3.5% (n = 310,000);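 also: the enzyme is Sfp with the accession as filed and its product quenches rhodamine fluorescence; 0% = enzyme reaction without inhibitor and -100% = no enzyme wells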
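Reaction rates are the 30-min fluorescence difference (ex 525, em 598 nm) in wells containing 15 nM Sfp, 5 uM rhodamine-CoA and 12.5 uM BHQ-2-YbbR at pH 7.6 with 10 mM MgCl2.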
Active calls of the source: *; ? = inconclusive; / = no result given; [ ] = remark or other dose. Shown are actives, neighbours in structure and some others; about 12% of the full set was active somewhere. Calls follow the shape of the dose curve; as a rule, active = well fitted curve in the direction sought with a large enough effect; inconclusive = small, poorly fitted or top-dose-only effect, or another doubt; inactive = no such curve, though single readings can be large; an effect the other way counts as inactive or inconclusive. Potency is read from the fitted curve at half-maximal effect.

SMILES | L3MBTL1 inh | HP1b binding inh | JMJD2A Tudor inh | BAZ2B inh | G9a block | Sfp inh
CC(=O)Nc1cccc(NC(=O)CSc2nccn2C2CCCC2)c1 | / | 40% | -16% | -3% | -20%[59 µM] | /
Cc1nnc(-c2cccc(Br)c2)c2cn(-c3cccc(Br)c3)nc12 | -4% | 23% | ? | 56µM* | ? | -29%
CC(=O)OC[C@@H]1O[C@@H](O/N=C2/C[C@@H](O)[C@@H](O)[C@@H]3[C@@H]4C(=O)N(C[C@@H]5CCCO5)C(=O)[C@H]4CC[C@@H]23)[C@H](OC(C)=O)[C@H](OC(C)=O)[C@@H]1OC(C)=O | / | / | / | / | / | -7%
CCOC(=O)CSc1nc2c(sc3ccccc32)c(=O)n1CCO | / | -35% | 56µM* | -20% | 2%[59 µM] | /
O=C(Nc1nnc(C2=COCCO2)o1)c1ccc(S(=O)(=O)N2CCCCC2)cc1 | / | 22% | 79µM* | / | ? | -10%
CC(=O)Oc1ccc(NC(=O)Cc2ccccc2)c(C(=O)O)c1 | -3%[11.4 µM] | 47% | -6% | ? | 71µM* | -7%
COc1c(O)cccc1O | / | / | / | / | -36%[2.33 µM] | 9%
CCOC(=O)C1=C(N)n2c(s/c(=C\c3ccco3)c2=O)=C(C(=O)OC(C)C)C1c1ccco1 (stereo unspecified) | -3% | -29% | ? | ? | 28µM* | -7%
C=CCNc1nc(-c2ccc(OC)cc2OC)cs1 | -10% | -15% | ? | 56µM* | ? | -11%
CC(=O)N1CCCC1c1nc2ccccc2n1Cc1cccc(Cl)c1 (stereo unspecified) | / | 36% | 4% | -14% | -28%[59 µM] | /
COC(=O)c1ccc(N2NC(=O)/C(=C/c3cc(OC)c(OC)c(OC)c3)C2=O)cc1 | / | 19% | -10% | -30% | -12%[2.33 µM] | ?
O=C(/C=C\NCC(=O)c1ccccc1)c1ccc(F)cc1 | -3% | 33% | -20% | -37% | 11µM* | 4%
COc1ccc(-c2nsc(SCC(=O)NCc3ccc4c(c3)OCO4)n2)cc1 | 5% | 50% | 4% | -4% | 25µM* | -8%
COc1ccc(-c2noc(CSc3nnc(-c4ccncc4)n3-c3ccccc3)n2)cc1 | / | 73% | -18% | -19% | 1%[59 µM] | /
COc1ccc(C(=O)CN2CCN(c3ccc(F)cc3)CC2)cc1OC | 3% | 31% | -24% | -7% | 40µM* | 7%
Cc1cc(C(=O)COC(=O)CCc2nc3ccccc3s2)c(C)n1C | -7% | -12% | ? | 50µM* | ? | 11%
CC(C)OC(=O)Nc1ccc2nc(-c3cscn3)[nH]c2c1 | / | / | / | / | -50%[12.7 µM] | 20%
N#Cc1ccc(C(=O)OCC(=O)N2CCCC2)cc1 | / | 12% | -7% | 3% | 45µM* | 7%
CCN1C(=O)/C(=C/N2CCc3ccccc32)SC1=S | -2% | 21% | -4% | -3% | 1%[12.7 µM] | 27%
Cc1cc(NC(=O)CN2C(=O)/C(=C/c3cccc(Br)c3)SC2=S)no1 | -7% | 28% | -4% | -15% | -27% | 9%
COc1ccc(/C=C/C(=O)c2cc(O)ccc2O)cc1 | / | / | / | / | ? | -40%
CCc1nnc(NC(=O)CSc2nnc(COc3ccccc3C)o2)s1 | 1% | 56% | -8%[57.1 µM] | 0% | 50µM* | ?
CC(=O)c1cccc(OCC(O)CNCCc2ccc(Cl)cc2)c1 (stereo unspecified) | / | 8% | ? | 20µM* | ? | -27%
Cc1ccccc1C(=O)Nc1cccc(C(=O)N/N=C/c2cc(Cl)cc([N+](=O)[O-])c2O)c1 | / | ? | 50µM* | 22µM* | 32µM* | 15%
COc1cc(CN2CCN(Cc3ccc(SC)cc3)CC2)cc(OC)c1O | -11% | 25µM* | 0.89µM* | 50µM* | 7.9µM* | 56µM*
SMILES | L3MBTL1 inh | HP1b binding inh | JMJD2A Tudor inh | BAZ2B inh | G9a block | Sfp inh
CC(=C\c1ccccc1)/C=C1/SC(=S)N(C(C(=O)O)C(C)C)C1=O (stereo unspecified) | -5% | ? | ? | 71µM* | 35µM* | -6%
Cc1cccc(C(=O)NCC(c2cccs2)N2CCOCC2)c1 (stereo unspecified) | -2% | 18% | -3% | 10% | 7.9µM* | /
Cc1nc(SCc2cccc(F)c2)c2oc3ccccc3c2n1 | 22% | 44% | 10% | 38% | 47% | 40µM*
CCC1CCCCN1S(=O)(=O)c1ccc(C(=O)Nc2nnc(C3=COCCO3)o2)cc1 (stereo unspecified) | / | 38% | -12% | 79µM* | 15% | 18%
COc1ccccc1CCn1c(=O)cnc2cncnc21 | / | / | / | / | -2%[0.501 µM] | 15%
Cc1cccc(C(=O)OC(C)C(=O)N2CCN(Cc3ccccc3)CC2)c1 (stereo unspecified) | 1% | 35% | -5% | -4% | -32% | /
Cc1ccc(Sc2c([N+](=O)[O-])ncn2C)cc1 | -13% | 6% | -5%[57.1 µM] | 2%[57.1 µM] | 50% | 12%
CC(C)(C)OC(=O)N1CCC[C@H]1C(=O)N/N=C/c1ccc2nccnc2c1 | 2% | 7% | -6% | 1% | -5% | 7%
Cc1c(Cl)cccc1-n1c(SCC(=O)NCc2ccccc2)nc2n[nH]c(C)c2c1=N | / | 32% | -7% | 1% | 4%[59 µM] | /
CCOc1ccccc1/C=N/NC(=O)c1nnn(-c2nonc2N)c1CN1CCCCCC1 | / | 17% | -17% | / | / | /
Nc1cccc(S(=O)(=O)c2cccc(N)c2)c1 | 6% | 22% | -6% | -3% | 16% | 11%
CCN1CCOC(CC(=O)Nc2cccc([N+](=O)[O-])c2)C1=O (stereo unspecified) | 0% | 16% | -2% | -29% | 7.9µM* | ?
Oc1cccc(C(Nc2ccccn2)c2ccc3cccnc3c2O)c1Cl (stereo unspecified) | / | -9% | 22µM* | 22µM* | ? | /
N#C/C(=C\c1cccnc1)C(=O)NC1CCCCC1 | 0% | 30% | -3% | -1% | -5%[59 µM] | -14%
O=C(O)Cc1sc(N/N=C\c2ccccc2)nc1-c1ccccc1 | -13% | -23% | ? | ? | 3.2µM* | 40µM*
Cc1cc(OCc2cc(C(=O)N(C)CCc3cnn(C)c3)no2)cc(C)c1Cl | / | 34% | -22% | -7% | / | -10%
C=CCOc1c(CNc2ccc(S(N)(=O)=O)cc2)cccc1OC | -2% | -24% | -2%[11.4 µM] | 2% | 6%[59 µM] | 9%
O=C1NC(=S)SC1=Cc1ccc(F)cc1 | / | -3% | -31% | / | / | /
Oc1ccc(C(c2nnnn2C2CCCCC2)N2CCOCC2)cc1 (stereo unspecified) | 0% | 23% | -21% | ? | 22µM* | ?
Cc1noc(NS(=O)(=O)c2ccc(NC(=O)c3cnc4scc(C)n4c3=O)cc2)c1C | 2% | 7% | ? | -8% | 50µM* | 7%
O=C(CCC(=O)Nc1cccc(C(F)(F)F)c1)NCC1CCCO1 (stereo unspecified) | -2% | 24% | -18% | 9% | 16% | 24%
CC(NC(=O)NC(N)=O)(C(F)(F)F)C(F)(F)F | 2% | 25% | -10% | -4% | 0%[0.501 µM] | -6%
COc1ccc(Cn2ccc3nc(C)c(C(=O)N4CCN(c5ccccc5F)CC4)cc3c2=O)cc1 | / | 5% | -32% | ? | 6%[59 µM] | /
